Outcome and Potency data for 37 compounds are collected here from PubChem BioAssay (NCATS).

SMILES strings stand for the structures. Results filed as inconclusive are left out. A call without a number means that no potency is given here. Calls of active or inactive are those of the source. Calls follow the shape of the dose curve; as a rule, active = well fitted curve in the direction sought with a large enough effect; inconclusive = small, poorly fitted or top-dose-only effect, or another doubt; inactive = no such curve, though single readings can be large; an effect the other way counts as inactive or inconclusive.

One test can be described thus: qHTS for compounds that reverse cellular toxicity of Amyloid beta (A-beta) peptide in yeast: LOPAC Validation Assay (AID 720559). The conditions noted are these: yeast expressing A-beta; series mostly up to 46.1 µM. In short, it runs like this:
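Activity is expressed relative to DMSO and an equimolar ferric chloride/clioquinol mix. Compounds were pinned into medium with A-beta-expressing yeast, grown 48 hr at 30 C, then read by absorbance at 600 nm.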
(In general: qHTS replaces the single test concentration by a dilution series.)
`Brc1c(Br)c(Br)c2[nH]cnc2c1Br`: the outcome was inactive.

Turning to `Fc1ccc(CN(C2=NCCN2)c2c(Cl)cccc2Cl)cc1`, the call was inactive.

Consider `COc1ccccc1N1CCN(CCCCNC(=O)c2ccc3ccccc3c2)CC1`, for which the outcome was inactive.

For `COCc1nc2c([nH]1)c(=O)n(C)c(=O)n2CC(C)C`, the call was inactive.

As to `c1ccc(C(NCCNC(c2ccccc2)c2ccccc2)c2ccccc2)cc1`, the compound was classed as inactive.

Regarding `CN1CC(O)C(O)C(O)C1CO` (stereo unspecified), the compound was classed as inactive.

As to `COc1ccc(-c2ccc(N)[n+](CCCC(=O)O)n2)cc1`, the outcome was inactive.

Take `COC(=O)[C@H](NC(=O)c1cc(-c2ccccc2)nc2ccccc12)c1ccccc1`: the compound was called inactive.

`CCCOC(=O)c1c(-c2ccccc2)nc(CC)c(C(=O)SCC)c1CCC`: the result was inactive.

Take `CCCCOC(=O)NS(=O)(=O)c1sc(CC(C)C)cc1-c1ccc(Cn2c(CC)nc3c(C)cc(C)nc32)cc1`: the outcome was inactive.

Regarding `CN1CCN(c2nc3cc(C(F)(F)F)ccc3n3cccc23)CC1`, the outcome was inactive.

Consider `COc1ccc(NC(=O)c2ccc(-c3ccc(-c4noc(C)n4)cc3C)cc2)cc1N1CCN(C)CC1`, for which the outcome was inactive.

`C/C(=C\c1ccc(C(=O)O)cc1)c1ccc2c(c1)C(C)(C)CCC2(C)C`: the compound was called inactive.

As to `C#CCn1c(=O)c2c(ncn2C)n(C)c1=O`, the result was inactive.

With `CC#CCOC(=O)c1c(C)nc2sc3c(c2c1N)CCC(O)C3` (stereo unspecified), the compound was classed as inactive.

With `CCCc1c(-c2ccc(O)cc2)nn(-c2ccc(O)cc2)c1-c1ccc(O)cc1`, the compound was classed as inactive.

As for `N[C@@H](Cc1ccc(O)c(I)c1)C(=O)O`, the compound was called inactive.

Consider `O=c1[nH]c(=S)[nH]c(-c2ccccc2)c1Cc1c(O)ccc2ccccc12`, for which the compound was classed as inactive.

A further test is described as follows: qHTS for Activators of Parkin Expression: LOPAC Validation Assay (NLuc Reporter) (AID 720572; also: potency is read from the fitted curve at half-maximal effect). Particulars: Parkin promoter NanoLuc reporter cells, luminescence; series mostly up to 46.1 µM. In short, it runs like this:
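NLuc signal, read 10 min after reagent and following a prior FLuc read, is normalized to DMSO (0) and positive controls (100%). Cells: neuronal Parkin-promoter coincidence reporter line; compounds tested 7-point, 24 h, 37 C, 5% CO2.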
On to `C=C1C[C@@]23CC[C@H]4[C@@](C)(CCC[C@@]4(C)C(=O)O)[C@@H]2CC[C@]1(O)C3`, for which the Potency result was “inactive”.

Consider `CCn1c(=O)[nH]c2cc(Cl)c(Cl)cc21`, for which the Potency result was “inactive”.

In the case of `CC[C@@H]1Cc2cc(O)ccc2C2=C1c1ccc(O)cc1C[C@H]2CC`, the Potency entry is “inactive”.

With `CCCc1c(OCCCOc2ccc(OCC(=O)O)cc2)ccc(C(C)=O)c1O`, the Potency entry was “inactive”.

In the case of `CCOC(=O)C12CC1/C(=N/O)c1ccccc1O2` (stereo unspecified), the Potency result was “inactive”.

With `S=C(S)N1CCCC1`, the Potency result was “inactive”.

`CC1=C(/C=C/C(C)=C/C=C/C(C)=C\C(=O)O)C(C)(C)CCC1`: the Potency result was “inactive”.

As for `CC(=O)O[C@H]1Cc2ccccc2N(C(N)=O)c2ccccc21`, the Potency result was “inactive”.

As to `Cc1nc2n(c(=O)c1CCN1CCC(c3noc4cc(F)ccc34)CC1)CCCC2O` (stereo unspecified), the Potency result is “inactive”.

On to `CN1CCC2(CCN3CCc4c(oc5ccccc45)C3C2)N(C)C1=O` (stereo unspecified), for which the Potency result is “inactive”.

For `Fc1ccc(CN(C2=NCCN2)c2c(Cl)cccc2Cl)cc1`, the Potency entry is “inactive”.

On to `COc1ccccc1N1CCN(CCCCNC(=O)c2ccc3ccccc3c2)CC1`, for which the Potency result is “inactive”.

With `COCc1nc2c([nH]1)c(=O)n(C)c(=O)n2CC(C)C`, the Potency entry was “inactive”.

On to `c1ccc(C(NCCNC(c2ccccc2)c2ccccc2)c2ccccc2)cc1`, for which the Potency result was “inactive”.

In the case of `CN1CC(O)C(O)C(O)C1CO` (stereo unspecified), the Potency entry is “inactive”.

Regarding `COc1ccc(-c2ccc(N)[n+](CCCC(=O)O)n2)cc1`, the Potency result was “inactive”.

For the compound `CCCOC(=O)c1c(-c2ccccc2)nc(CC)c(C(=O)SCC)c1CCC`, the Potency entry is “inactive”.

Consider `CN1CCN(c2nc3cc(C(F)(F)F)ccc3n3cccc23)CC1`, for which the Potency result was “inactive”.

On to `COc1ccc(NC(=O)c2ccc(-c3ccc(-c4noc(C)n4)cc3C)cc2)cc1N1CCN(C)CC1`, for which the Potency was 20.6 µM (active).

As for `c1ccc(C(NCc2cccnc2)(c2ccccc2)c2ccccc2)cc1`, the Potency entry was “inactive”.

`C/C(=C\c1ccc(C(=O)O)cc1)c1ccc2c(c1)C(C)(C)CCC2(C)C`: the Potency result is “inactive”.

As to `C#CCn1c(=O)c2c(ncn2C)n(C)c1=O`, the Potency entry was “inactive”.

Consider `O=c1oc(Cl)c(Cl)c2ccccc12`, for which the Potency entry was “inactive”.

As to `CC#CCOC(=O)c1c(C)nc2sc3c(c2c1N)CCC(O)C3` (stereo unspecified), the Potency result was “inactive”.

Turning to `CCCc1c(-c2ccc(O)cc2)nn(-c2ccc(O)cc2)c1-c1ccc(O)cc1`, the Potency is 2.06 µM (active).

Take `N[C@@H](Cc1ccc(O)c(I)c1)C(=O)O`: the Potency entry is “inactive”.

A short description of the next test: qHTS for Activators of Parkin Expression: LOPAC Validation Assay (FLuc Reporter) (AID 720573; also: potency is read from the fitted curve at half-maximal effect). The conditions noted are these: Cell line, PRKN promoter firefly luciferase reporter; series mostly up to 46.1 µM. An outline of the steps: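 A neuronal cell line harbouring FLuc and NLuc reporters behind the Parkin promoter was exposed to compounds for 24 h. Firefly luciferase signal, measured after 10 min with detection reagent, was scaled to DMSO and positive-control wells.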
As to `C=C1C[C@@]23CC[C@H]4[C@@](C)(CCC[C@@]4(C)C(=O)O)[C@@H]2CC[C@]1(O)C3`, the Potency entry was “inactive”.

For the compound `CCn1c(=O)[nH]c2cc(Cl)c(Cl)cc21`, the Potency entry was “inactive”.

Turning to `NC(=Nc1ccccc1)NC(=O)c1nc(Cl)c(N)nc1N`, the Potency is 8.2 µM (active).

`CCCc1c(OCCCOc2ccc(OCC(=O)O)cc2)ccc(C(C)=O)c1O`: the Potency entry was “inactive”.

On to `CCOC(=O)C12CC1/C(=N/O)c1ccccc1O2` (stereo unspecified), for which the Potency entry is “inactive”.

`S=C(S)N1CCCC1`: the Potency result is “inactive”.

As to `N#CC(=C(\N)Sc1ccccc1N)/C(C#N)=C(/N)Sc1ccccc1N`, the Potency entry was “inactive”.

Consider `CCCC[C@@]1(C2CCCC2)Cc2cc(OCC(=O)O)c(Cl)c(Cl)c2C1=O`, for which the Potency entry is “inactive”.

`O=c1cc(O)cc(/C=C/c2ccc(O)c(O)c2)o1`: the Potency result is “inactive”.

For the compound `COc1cc(/C=C(\C#N)C(=O)Nc2nnc(C(F)(F)F)s2)ccc1OCc1ccc(C(F)(F)F)cc1C(F)(F)F`, the Potency result is “inactive”.

In the case of `CC(=O)O[C@H]1Cc2ccccc2N(C(N)=O)c2ccccc21`, the Potency entry is “inactive”.

Turning to `COc1ccc2c(c1)c(CC(=O)O)c(C)n2C(=O)c1ccccc1`, the Potency entry is “inactive”.

For the compound `Cc1nc2n(c(=O)c1CCN1CCC(c3noc4cc(F)ccc34)CC1)CCCC2O` (stereo unspecified), the Potency result was “inactive”.

As to `CN1CCC2(CCN3CCc4c(oc5ccccc45)C3C2)N(C)C1=O` (stereo unspecified), the Potency entry is “inactive”.

For the compound `C=CC1(C)CC(=O)C2(O)C(C)(O1)C(OC(C)=O)C(O)C1C(C)(C)CCC(O)C12C` (stereo unspecified), the Potency result was “inactive”.

In the case of `Brc1c(Br)c(Br)c2[nH]cnc2c1Br`, the Potency result was “inactive”.

Consider `Fc1ccc(CN(C2=NCCN2)c2c(Cl)cccc2Cl)cc1`, for which the Potency result is “inactive”.

Turning to `COc1ccccc1N1CCN(CCCCNC(=O)c2ccc3ccccc3c2)CC1`, the Potency result was “inactive”.

Consider `COCc1nc2c([nH]1)c(=O)n(C)c(=O)n2CC(C)C`, for which the Potency result is “inactive”.

Take `c1ccc(C(NCCNC(c2ccccc2)c2ccccc2)c2ccccc2)cc1`: the Potency entry was “inactive”.

With `CN1CC(O)C(O)C(O)C1CO` (stereo unspecified), the Potency entry is “inactive”.

As for `COC(=O)[C@H](NC(=O)c1cc(-c2ccccc2)nc2ccccc12)c1ccccc1`, the Potency result was “inactive”.

Regarding `CCCOC(=O)c1c(-c2ccccc2)nc(CC)c(C(=O)SCC)c1CCC`, the Potency result is “inactive”.

As to `CCCCOC(=O)NS(=O)(=O)c1sc(CC(C)C)cc1-c1ccc(Cn2c(CC)nc3c(C)cc(C)nc32)cc1`, the Potency result was “inactive”.

`CN1CCN(c2nc3cc(C(F)(F)F)ccc3n3cccc23)CC1`: the Potency result was “inactive”.

Turning to `COc1ccc(NC(=O)c2ccc(-c3ccc(-c4noc(C)n4)cc3C)cc2)cc1N1CCN(C)CC1`, the Potency result was “inactive”.

Take `c1ccc(C(NCc2cccnc2)(c2ccccc2)c2ccccc2)cc1`: the Potency result is “inactive”.

Consider `C/C(=C\c1ccc(C(=O)O)cc1)c1ccc2c(c1)C(C)(C)CCC2(C)C`, for which the Potency entry was “inactive”.

In the case of `C#CCn1c(=O)c2c(ncn2C)n(C)c1=O`, the Potency entry is “inactive”.

In the case of `CC#CCOC(=O)c1c(C)nc2sc3c(c2c1N)CCC(O)C3` (stereo unspecified), the Potency result was “inactive”.

Turning to `N[C@@H](Cc1ccc(O)c(I)c1)C(=O)O`, the Potency entry is “inactive”.

Take `O=c1[nH]c(=S)[nH]c(-c2ccccc2)c1Cc1c(O)ccc2ccccc12`: the Potency entry is “inactive”.
